Results filed as inconclusive are left out. Unmarked numbers belong to inactive results. The source made the active and inactive calls. Calls follow the shape of the dose curve; as a rule, active = well fitted cell-killing curve with a large enough effect; inconclusive = small, poorly fitted or top-dose-only effect, or effect the other way; inactive = no such curve, though single readings can be large or run the other way. *1 amine or outer side, *2 acyl side, *3 side chain or, on linkers, in order; H or OH if unused. Where a SMILES comes first, the peptide text is derived from it. Bridges are numbered along the chain shown (N, C = ends). Roman numbers before positions name the chains, in order. [ ]: non-standard residue; d: D form. Actinocin(9to1) = Cc1c2oc3c(C)ccc(C(=O)[*:1])c3nc-2c(C(=O)[*:2])c(N)c1=O; NMeV = CN[C@H](C(=O)O)C(C)C; Sar = CNCC(=O)O
Each compound was assayed on HeLa (assay: Confirmatory qHTS for gynecologic anti-cancer compounds from libraries of approved drugs and bioactive compounds). Conditions: gynecologic cancer cell panel viability, ATPlite luminescence, 48 h; series mostly up to 57.6 µM; activity change, negative = viability loss: at the top concentration.
How it was run: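 Cells (1,000/well) were plated, left 16 h at 37 C/5% CO2, then given compound at 11 concentrations (1:3) from 57.5 uM to 0.977 nM for 48 h. ATPlite luminescence after 15 min at room temperature gave IC50 values.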
% is scaled to controls: 0 for no effect and ±100 for the full control effect; potency is read from the fitted curve at half-maximal effect.
Also: nearly all actives have a fitted effect of over 55% in size.

Row | SMILES | Potency | activity change, negative = viability loss [%]
1 | CC(C)c1nn(-c2c(Cl)cccc2Cl)c2nc(Cc3ccc(OCCO)cc3)[nH]c(=O)c12 | 0.122 µM (active) | 
2 | COc1cc(Nc2c(C#N)cnc3cc(OCCCN4CCN(C)CC4)c(OC)cc23)c(Cl)cc1Cl | 27.3 µM (active) | 
3 | Fc1cc(-c2cccc3ncc(-c4cnn(C5CCNCC5)c4)nc23)cc(F)c1CN1CCOCC1 | 24.3 µM (active) | 
4 | C[C@@]1(C(=O)Nc2ccc(F)nc2)CCCN1c1nc(Nc2cc(C3CC3)[nH]n2)c2cccn2n1 | 0.968 µM (active) | 
5 | O=C1Cc2cc(CCN3CCN(c4nsc5ccccc45)CC3)c(Cl)cc2N1 |  | -11
6 | Nc1ccccc1NC(=O)c1ccc(CNc2nccc(-c3cccnc3)n2)cc1 | 1.53 µM (active) | 
7 | CCN(CC)CCNC(=O)c1c(C)[nH]c(/C=C2\C(=O)Nc3ccc(F)cc32)c1C | 12.6 µM (active) | 
8 | CCN(CC)CCOc1ccc(/C(=C(\Cl)c2ccccc2)c2ccccc2)cc1 | 79.4 µM (active) | 
9 | Cc1nc2ccc(CN(C)c3ccc(C(=O)NC(CCC(=O)O)C(=O)O)s3)cc2c(=O)[nH]1 (stereo unspecified) | 0.0544 µM (active) | 
10 | Nc1nc(=S)c2[nH]cnc2[nH]1 | 2.43 µM (active) | 
11 | CNc1nccc(-c2cccnc2Oc2cc(C(=O)Nc3cccc(C(F)(F)F)c3)ccc2C)n1 | 15.3 µM (active) | 
12 | Oc1cn2c(n1)Nc1ccc(Cl)c(Cl)c1C2 | 0.0106 µM (active) | 
13 | COc1cc(N2CCC(N)CC2)ccc1Nc1ncc(Cl)c(-c2c[nH]c3ccccc23)n1 | 0.544 µM (active) | 
14 | CCOc1cc2ncc(C#N)c(Nc3ccc(F)c(Cl)c3)c2cc1NC(=O)/C=C/CN(C)C | 24.3 µM (active) | 
15 | CC(Oc1cc(-n2cnc3ccc(CN4CCN(C)CC4)cc32)sc1C(N)=O)c1ccccc1C(F)(F)F (stereo unspecified) | 2.43 µM (active) | 
16 | COc1cccc2c1C(=O)c1c(O)c3c(c(O)c1C2=O)C[C@@](O)(C(=O)CO)C[C@@H]3O[C@H]1C[C@H](N)[C@H](O[C@@H]2CCCCO2)[C@H](C)O1 | 12.2 µM (active) | 
17 | C[C@]12CCC(=O)C=C1[C@@H]1C[C@@H]1[C@H]1[C@@H]3[C@@H]4C[C@@H]4[C@@]4(CCC(=O)O4)[C@@]3(C)CC[C@@H]12 | 4.85 µM (active) | 
18 | Cc1cnc(Nc2ccc(OCCN3CCCC3)cc2)nc1Nc1cccc(S(=O)(=O)NC(C)(C)C)c1 | 3.85 µM (active) | 

Row | SMILES | Potency | activity change, negative = viability loss [%]
19 | COc1cc2c(NC3CCN(C(C)C)CC3)nc(C3CCCCC3)nc2cc1OCCCN1CCCC1 | 15.3 µM (active) | 
20 | O=C(CCCCCCC(=O)Nc1ccccc1)NO | 3.43 µM (active) | 
21 | COc1cc(-c2nn(C3CCC(N4CCN(C(C)=O)CC4)CC3)c3ncnc(N)c23)ccc1NC(=O)c1cc2ccccc2n1C (stereo unspecified) | 30.6 µM (active) | 
22 | OCCNC1CCCc2c1[nH]c1ccc(-c3ccccc3)cc21 (stereo unspecified) | 1.93 µM (active) | 
23 | O=c1[nH]c(=O)n([C@H]2C[C@H](O)[C@@H](CO)O2)cc1F | 2.43 µM (active) | 
24 | Cc1ccc(C(=O)N(CCCN)C(c2nc3cc(Cl)ccc3c(=O)n2Cc2ccccc2)C(C)C)cc1 (stereo unspecified) | 0.0172 µM (active) | 
25 | Cc1c2oc3c(C)ccc(C(=O)N[C@@H]4C(=O)N[C@H](C(C)C)C(=O)N5CCC[C@H]5C(=O)N(C)CC(=O)N(C)[C@@H](C(C)C)C(=O)O[C@@H]4C)c3nc-2c(C(=O)N[C@@H]2C(=O)N[C@H](C(C)C)C(=O)N3CCC[C@H]3C(=O)N(C)CC(=O)N(C)[C@@H](C(C)C)C(=O)O[C@@H]2C)c(N)c1=O (I: T[dV]P[Sar][NMeV] / II: T[dV]P[Sar][NMeV]; ester I:1-I:C, II:1-II:C; linker I:N-II:N via Actinocin(9to1)) | 0.863 µM (active) | 
26 | Cc1cnc(Nc2ccc(F)cc2Cl)nc1-c1c[nH]c(C(=O)NC(CO)c2cccc(Cl)c2)c1 (stereo unspecified) | 9.68 µM (active) | 
27 | CNC(=O)c1ccccc1Nc1nc(Nc2ccc(N3CCOCC3)cc2OC)ncc1Cl | 0.769 µM (active) | 
28 | CN[C@@H](C)C(=O)N[C@H]1CN(C(=O)CC(C)C)CC[C@H]2CC[C@@H](C(=O)NC(c3ccccc3)c3ccccc3)N2C1=O |  | -6.64
29 | CC[C@@]1(O)C(=O)OCc2c1cc1n(c2=O)Cc2c-1nc1ccccc1c2/C=N/OC(C)(C)C | 7.69 µM (active) | 
30 | C[C@]12CCC(=O)C=C1CC[C@@H]1[C@@H]2[C@@H](O)C[C@@]2(C)[C@H]1CC[C@]2(O)C(=O)CO |  | -2.25
31 | CN(NC(=O)CC(=O)NN(C)C(=S)c1ccccc1)C(=S)c1ccccc1 | 0.122 µM (active) | 
32 | CCc1nc(C(N)=O)c(Nc2ccc(N3CCC(N4CCN(C)CC4)CC3)c(OC)c2)nc1NC1CCOCC1 | 3 µM (active) | 
33 | Cn1cc(-c2ccc3ncc(Cc4ccc5ncccc5c4)n3n2)cn1 |  | 4.63
34 | CC1=C(/C=C/C(C)=C/C=C/C(C)=C/C(=O)Nc2ccc(O)cc2)C(C)(C)CCC1 | 24.3 µM (active) | 
35 | Cc1cc(Nc2cc(N3CCN(C)CC3)nc(/C=C/c3ccccc3)n2)n[nH]1 | 1.72 µM (active) | 
36 | Cc1nc(N)ncc1-c1nc(N2CCOCC2)c2sc(C(C)(C)O)cc2n1 | 1.72 µM (active) | 

Reference: PubChem BioAssay AID1345085 (National Center for Advancing Translational Sciences (NCATS), 2018)
